# “And” between values parts separate entries of the source, which are not always exact repeats. Identical values can stand only once. Results filed as inconclusive are left out. A structure can be active in one record and inactive in another. The source made the active and inactive calls. The calls were made as follows: active = hit-call score of the fitted dose curve at least 0.9, where 1 is the maximum; inconclusive = response in the unintended direction; inactive = score below 0.9.
# Test: Tanguay_ZF_120hpf_EYE_legacy: (Legacy) Oregon State University Tanguay Lab 120 Hour Post-fertilization zebrafish Assay for Eye Malformation (AID 2283636);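 also: binary presence or absence of eye malformation scored by brightfield in 120 hpf larvae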
# Method: Tanguay_ZF_120hpf_legacy is a whole embryo, multiplexed endpoint assay using zebrafish larvae exposed for 120 hours post fertilization on a 96-well plate.Tanguay_ZF_120hpf_EYE_legacy is one of one assay component(s) measured or calculated from the Tanguay_ZF_120hpf_legacy assay. It is designed to make measurements of zebrafish development as detected with brightfield microscopy of developing zebrafish embryos.Data from the assay component Tanguay_ZF_120hpf_EYE_legacy was analyzed into 1 assay endpoints. This assay endpoint, Tanguay_ZF_120hpf_EYE_legacy, was analyzed in the positive analysis fitting direction relative to DMSO as the negative control and baseline of activity. Using a type of morphology reporter, gain-of-signal activity can be used to understand changes in developmentals as they relate to the whole embryo. To generalize the intended target to other relatable targets, this assay endpoint is annotated to the zebrafish development intended target family, where the subfamily is embryonic eye development.
# Zebrafish husbandry: Tropical 5D wild-type adult zebrafish were housed in at an approximate density of 1000 per 100 gallon tank at the Sinnhuber Aquatic Research Laboratory, Oregon State University, Corvallis, OR. Each tank was kept at standard laboratory conditions of 28C on a 14-h light/10-h dark photoperiod in fish water consisting of reverse osmosis water supplemented with a commercially available salt (Instant Ocean). Spawning funnels were placed into the tanks the night prior, and embryos were collected and staged. To increase bioavailability, the chorion was enzymatically removed using pronase (63.6mg/ml, >/= 3.5U/mg, Sigma-Aldrich: P5147) at 4 hours post fertilization (hpf) using a custom automated dechorionator.Chemical exposures: Six hpf dechorionated embryos were placed 1 embryo per well in a 96-well plate prefilled with 90 ul of EM using automated embryo placement systems (AEPS). Ten microliters of each row of dilution plate 2 was added to 2 exposure plates. The final DMSO concentration used was 0.64% (vol/vol). Thirty-two embryos were also exposed to 5uM trimethyltin chloride (positive control). Plates were sealed to prevent evaporation and foil covered to reduce light exposure and kept in a 28C incubator. Embryos were statically exposed until 120 hpf. At 24 hpf, embryos were assessed for photomotor response using a custom photomotor response analysis tool (PRAT) and for developmental toxicity endpoints (MO24: mortality at 24 hpf, DP: developmental progression, SM: spontaneous movement, and NC: notochord distortion). At 120 hpf, locomotor activity was measured using Viewpoint Zebralab and assessed for 18 endpoints. Zebrafish acquisition and analysis program (ZAAP), a custom program designed to inventory, acquire, and manage zebrafish data, was used to collect developmental endpoints as either present or absent (i.e., binary responses were recorded). If mortality occurred for an embryo (at either 24 or 120 hpf), the non-mortality endpoints were not measured.
Structure (SMILES),outcome,AC50
CC(C)(C)[C@@H](O)[C@@H](Cc1ccc(Cl)cc1)n1cncn1,inactive,–
c1ccc2[nH]c(-c3cscn3)nc2c1,inactive,–
O=C(O)c1ccccc1,inactive,–
CCN(CC)C(=O)c1cccc(C)c1,inactive,–
CCC(C)OC(=O)N1CCCCC1CCO (stereo not given),inactive,–
OB(O)O,inactive,–
CCOC(=O)C(C)Oc1ccc(Oc2cnc3cc(Cl)ccc3n2)cc1 (stereo not given),inactive,–
CCCCOCCOCCOCc1cc2c(cc1CCC)OCO2,inactive,–
N#CSCSc1nc2ccccc2s1,inactive,–
CCCOC(=O)c1ccc(C(=O)OCCC)nc1,inactive,–
CC(C)(c1ccc(O)cc1)c1ccc(O)cc1,inactive,40 µM (active) and 40.1 µM (active)
S=C([S-])NCCNC(=S)[S-].[Mn+2],inactive,–
CCCCCCC(C)OC(=O)COc1nc(F)c(Cl)c(N)c1Cl (stereo not given),inactive,–
CCCCC(CC)COC(=O)c1ccccc1C(=O)O (stereo not given),inactive,–
Cc1nn(C)c(Oc2ccccc2)c1C=NOCc1ccc(C(=O)OC(C)(C)C)cc1,inactive,–
O=C(c1ccccc1)C1CCCCC1,inactive,–
CCOC(=O)C(C)Oc1ccc(Oc2nc3ccc(Cl)cc3o2)cc1 (stereo not given),inactive,–
COCCO,inactive,–
CCN(Cc1c(F)cccc1Cl)c1c([N+](=O)[O-])cc(C(F)(F)F)cc1[N+](=O)[O-],inactive,–
CCCCOC(=O)[C@@H](C)Oc1ccc(Oc2ccc(C(F)(F)F)cn2)cc1,inactive,–

Structure (SMILES),outcome,AC50
CC(C)CCCCCCc1ccc(O)cc1,inactive,–
C#CCOC(=O)[C@@H](C)Oc1ccc(Oc2ncc(Cl)cc2F)cc1,inactive,–
CSC(=O)c1cccc2nnsc12,inactive,–
CC(=O)[C@H]1CC[C@H]2[C@@H]3CCC4=CC(=O)CC[C@]4(C)[C@H]3CC[C@]12C,inactive,–
COc1c(Cl)ccc(Cl)c1C(=O)O,inactive,–
CCCOC(=O)NCCCN(C)C,inactive,–
CCCCOC(=O)C(C)Oc1ccc(Oc2ccc(C(F)(F)F)cn2)cc1 (stereo not given),inactive,–
N[C@@H](Cc1cc(I)c(Oc2ccc(O)c(I)c2)c(I)c1)C(=O)O,–,2.51 nM (active)
CCCCCOC(=O)COc1cc(N2C(=O)C3=C(CCCC3)C2=O)c(F)cc1Cl,inactive,–
C=CCOC(Cn1ccnc1)c1ccc(Cl)cc1Cl (stereo not given),inactive,–
CC1(C)C(C=C(Cl)Cl)C1C(=O)OCc1cccc(Oc2ccccc2)c1 (stereo not given),inactive,–
C[C@]12C[C@H](O)[C@H]3[C@@H](CCC4=CC(=O)CC[C@@]43C)[C@@H]1CC[C@@H]2C(=O)CO,inactive,–
Oc1ccc(C(c2ccc(O)cc2)C(Cl)(Cl)Cl)cc1,inactive,–
O=C(c1ccc(O)cc1O)c1ccc(O)cc1O,inactive,–
CCOC(=O)c1ccc(O)cc1,inactive,–
C#C[C@]1(O)CC[C@H]2[C@@H]3CCC4=CC(=O)CC[C@@H]4[C@H]3CC[C@@]21CC,inactive,–
O=C(Nc1ccc([N+](=O)[O-])cc1Cl)c1cc(Cl)ccc1O,inactive,–
CCNc1nc(N)nc(Cl)n1,inactive,–
CCOC(=O)COc1cc(-n2ncc(C(F)(F)F)c(C)c2=O)c(F)cc1Cl,inactive,–

# — PubChem BioAssay (EPA / NIEHS)
